Data: PubChem BioAssay AID588497 (NMMLSC, 2011)
Hit rate of the full screen: of about 360,000 compounds, about 780 (0.22%) were called active. Roughly 4% stayed inconclusive and do not appear here. This excerpt belongs to a sample that is enriched for actives. Unmarked numbers belong to inactive results. Cut-off read from the data, not from the text of the source: active = inhibition above about 35% (passing the limit was not always enough); inconclusive = no clear call, values can overlap the other calls.

test system: Botulinum neurotoxin type F light chain protease (Clostridium botulinum); assay: BoNT/F light chain protease inhibitors, primary screen, biochemical, flow cytometry, MLPCN library (AID 588497); conditions: Multiplex microsphere protease cleavage assay, at 10 µM, hits give high values; note: plate controls were buffer without enzyme for full effect and enzyme alone for no effect

Row | SMILES | inhibition
1 | COc1ccc(-n2c(-c3ccc(Cl)cc3)n[nH]c2=S)c(OC)c1 | -4.7%
2 | COc1ccc(/C=N/N(C)C2=NS(=O)(=O)c3ccccc32)cc1OC | -14.8%
3 | CSCCC(c1nnnn1Cc1ccccc1)N1CCN(C/C=C/c2ccccc2)CC1 (stereo not given) | -9.9%
4 | COc1ccc(CC(N)c2csc(NC(=O)NC(c3ccccc3)c3ccccc3)n2)cc1 (stereo not given) | -27.6%
5 | COC(=O)CN(c1nc(C)c(Cl)c(OC)n1)S(=O)(=O)c1ccc(C)cc1 | 41.2% (active)
6 | O=C(CC[C@H]1O[C@@H](n2ccc(=O)[nH]c2=O)[C@H](O)[C@@H]1O)N[C@H](Cc1ccccc1)C(=O)NCCCN1CCCC1=O | 1.4%
7 | CCCCCc1c(-c2cccc(Br)c2)ncn1CCc1ccccc1OC | -6.3%
8 | C=C1C(=O)OC2C1CCC(C)=CCCC1(C)OC21 (stereo not given) | -2.6%
9 | Cc1nc2c(OCc3ccc(Cl)cc3)cccn2c1N(C)Cc1cccs1 | -1.1%
10 | CCCCN(C=O)c1c(CC)nc2c(OCCC3CCCCC3)cccn12 | -1.8%
11 | Cc1cc(=O)n(C)c(=O)n1CCCNc1ccccc1 | 6.9%
12 | CN1CCN(c2ccc(NC(=O)c3ccc4c(c3)[nH]c(=O)n4Cc3ccc(F)cc3)cc2)CC1 | -37.9%
13 | O=C1NC[C@H](Cc2ccc(O)cc2)N(C[C@H]2CCCN2C[C@H](Cc2ccccc2)N2C[C@H](Cc3ccccc3)N(CCc3ccccc3)C(=O)C2=O)C1=O | -3.4%
14 | C=CCOCCN(C)C1=NS(=O)(=O)c2ccccc21 | -7.4%
15 | O=C(O)c1cc(S(=O)(=O)NC2CCCc3ccccc32)ccc1O (stereo not given) | 49% (active)
16 | Cc1ccc2[nH]cc(CCNC(=O)C3CCCCC3)c2c1 | 50% (active)
17 | CC1(C)CC(=O)C=C(N2CCCC2)C1 | 43.8% (active)
18 | COc1ccc(CCN(Cc2cc3cccc(C)c3[nH]c2=O)C(=O)N2CCCC2)cc1OC | -19.1%
19 | Cc1cccnc1C(NC(=O)C1CCN(Cc2ccc(Cl)c(Cl)c2)CC1)c1ccc(Cl)cc1 (stereo not given) | -0.6%
20 | OC(c1ccc(Cl)c(F)c1)c1ncc(-c2ccccc2Cl)[nH]1 (stereo not given) | -8.1%
21 | COc1cc(C(=O)N2CCN(C3CCC(C)CC3)CC2)cc(OC)c1OC (stereo not given) | -2.2%
22 | CC1CCc2c(sc3nc4n(c(=O)c23)CCS4)C1 (stereo not given) | 43.2% (active)
23 | CCCCC[C@H](C)N1C[C@@H](COCc2ccccc2)Oc2cc(N3CC[C@@H](N(C)C)C3)ccc2S1(=O)=O | -14%

Row | SMILES | inhibition
24 | COc1ccccc1CNC(=O)[C@@H]1CCCN1C(=O)[C@@H]1Cc2ccccc2CN1C(=O)OC(C)(C)C | -3.1%
25 | O=C(NCCN1CCOCC1)c1ccccc1N1C(=O)[C@@H]2Cc3c([nH]c4ccccc34)C(c3cccc(Cl)c3)N2C1=O (stereo not given in full) | -6.1%
26 | COc1cc(N2CCCC2)c(OC)cc1/C=C(/C#N)c1cccc(Br)c1 | 169% (active)
27 | CCCCCc1c(Cc2ccccc2)ncn1CCc1ccccc1OC | -7%
28 | O=S(=O)(NC1CCCCC1N1CCC(O)CC1)c1ccc(Cl)cc1 (stereo not given) | 110% (active)
29 | c1ccc(Cc2c(-c3ccco3)nc3c4ccccc4ccn23)cc1 | 4.5%
30 | CC1CN(Cc2ccccc2)C(=S)NC1=O (stereo not given) | 0.1%
31 | CCOC(=O)[C@]12CCC=C1N(Cc1ccco1)C(=O)[C@H](CC(=O)NCc1cccc(C(F)(F)F)c1)C2 | -2.2%
32 | COc1ccc(-c2cc(NC(C)=O)c3ncc(-c4cc(OC)c(OC)c(OC)c4)n3c2)cn1 | 2.1%
33 | Clc1cccc(Cc2c(-c3cccc(Cl)c3)nc3ccc(Cl)cn23)c1 | -3.7%
34 | Cc1ccc(Cc2c(-c3ccco3)nc3ccc(Cl)cn23)cc1 | -6%
35 | CCOc1ccc2[nH]c(=S)sc2c1 | 4.7%
36 | CC(C)C[C@H]1CNC(=S)N1C[C@H]1CCCN1C[C@H](Cc1ccc(O)cc1)N1C[C@H](Cc2ccc(O)cc2)N(CC2CCCCC2)C1=S | -11%
37 | CCOC(=O)C1=CCC2C(=O)N(Cc3ccccc3)C(=O)C12 (stereo not given) | 7.8%
38 | Cc1cccc(OCC(=O)Nc2ccc(NC(=O)c3ccco3)c(C)c2)c1 | 17.3%
39 | COc1cc(/C=C/C(=O)N2c3ccccc3Sc3ccc(C(F)(F)F)cc32)cc(OC)c1OC | -24.7%
40 | CCOc1ccc(/C=C(/C#N)c2nnc(N3CCOCC3)n2-c2ccccc2)cc1OC | -9.5%
41 | COc1ccccc1CNC(=O)c1cc(-c2cc(Cl)ccc2C)n[nH]1 | -6.5%
42 | CC(=O)N1Cc2cc(C(=O)NCc3cccc(F)c3)nc(-c3cccc(C4=CCCCC4)c3)c2[C@H]1CCO | -0.7%
43 | CC1=C(C(=O)N(C(C)C)C(C)C)CC(CC(=O)NCCCCc2ccccc2)C(=O)N1CCC1=CCCCC1 (stereo not given) | -9.4%
44 | CCOC(=O)c1ccc(-c2ccc3ncnc(N(C)Cc4sccc4C)c3c2)o1 | 6.1%
45 | CCOCCC(=O)Nc1ccc2c(c1)c(=O)n(C)n2-c1ccc2ccccc2c1 | -6%
46 | CN(CC(=O)Nc1ccc(Cl)cc1)C(=O)c1ccc(COc2ccccc2)cc1 | 8.6%

Row | SMILES | inhibition
47 | CC1(C(=O)NCc2cccc3ccccc23)CCN1Cc1ccc(-c2ccccc2)o1 (stereo not given) | -9.6%
48 | CC(=NNC(=S)N1CCCCCC1)c1ccccn1 | 55% (active)
49 | O=C(C[n+]1cc(Br)cc2ccccc21)c1ccc(F)cc1 | 41.8% (active)
50 | Cc1ccc2[nH]cc(CCNC(=O)c3ccc([N+](=O)[O-])cc3)c2c1 | -0.3%
51 | CCc1nc2ccc(C(=O)NCc3ccc(OC)cc3)cn2c1N(CC)Cc1cccc(Br)c1 | -5.2%
52 | O=S1(=O)N=C(N(CCO)/N=C/c2ccccc2F)c2ccccc21 | 74.7% (active)
53 | O=C(Cc1ccccc1[N+](=O)[O-])N1CCN(Cc2ccc3c(c2)OCO3)CC1 | -12.3%
54 | COc1ccc(/C=C/C(=O)c2c(O)cc(OC)cc2OC)cc1 | -3.2%
55 | O=C(Nc1ccc(-c2nnc(-c3ccccc3)o2)cc1)C1CCCO1 (stereo not given) | -1.7%
56 | COc1ccc(Br)c(Cn2c(C)c(C(=O)NCc3cccs3)sc2=O)c1 | 3.6%
57 | NC(Cc1ccccc1)c1csc(Nc2cc(Oc3ccccc3)ncn2)n1 (stereo not given) | -21.7%
58 | Cc1c(NC(=O)c2c([N+](=O)[O-])cnn2C)c(=O)n(-c2ccccc2)n1C | -13.3%
59 | c1ccc2c(c1)CCc1snnc1-2 | 40.3% (active)
60 | CC1(Cc2ccccc2C#N)C(=O)Nc2ccc(-c3ccc4[nH]ccc4c3)cc21 (stereo not given) | -3.4%
61 | CCCCC(=O)N(C)c1c(CC)nc2c(OCc3ccc(Cl)cc3Cl)cccn12 | -1.2%
62 | CCCNC(=O)c1cc2c(c(-c3cccc(-c4ccc(C#N)cc4)c3)n1)[C@@H](CCO)N(C(=O)CC)C2 | -8.6%
63 | O=C1/C(=C/c2ccc(F)cc2)SC(=S)N1NS(=O)(=O)c1ccccc1 | 0.7%
64 | CCCN1C2CCCC1CC(NC(=O)c1cccc(OC)c1)C2 (stereo not given) | 34.7% (active)
65 | Cc1ccc(CC2(C)C(=O)Nc3ccc(OC(F)(F)F)cc32)cc1 (stereo not given) | -5%
66 | CCCn1nnc2sc3c(c2c1=O)CCC(C)C3 (stereo not given) | -1.8%
67 | Cc1ccc(Cc2c(-c3ccc(Cl)cc3)nc3c4ccccc4ccn23)cc1 | -5.5%
68 | COc1ccc(CC(N)c2csc(NC(=O)Cc3ccccc3)n2)cc1 (stereo not given) | -9.3%
69 | COc1ccc(CC(N)c2csc(NC(=O)Nc3ccc(C(C)C)cc3)n2)cc1 (stereo not given) | -11.1%

Row | SMILES | inhibition
70 | CC(=O)Nc1cc(-c2ccccc2F)cn2c(-c3cccc(C(F)(F)F)c3)cnc12 | 1.3%
71 | CC(=O)c1cccc(NC(=O)N2CCCC2C(=O)NCCc2ccccc2)c1 (stereo not given) | 35.3% (active)
72 | CCOCCn1c(C(C)C)nc2ccccc21 | 2.9%
73 | CCc1nc2ccccc2n(CCOCCOCCn2c(=O)c(CC)nc3ccccc32)c1=O | -0.5%
74 | COc1ccccc1-n1cn[nH]c1=S | 0.3%
75 | COc1ccc(-c2cc(NC=O)c3ncc(-c4cc(OC)c(OC)c(OC)c4)n3c2)c(OC)c1 | -7.7%
76 | Cc1cc(C)n2nc(C(=O)N3CCN(Cc4ccc5c(c4)OCO5)CC3)nc2n1 | -11.5%
77 | CC(=O)Nc1cc(-c2ccccc2N(C)C)cn2c(-c3ccc(F)c(Cl)c3)cnc12 | -0.7%
78 | COc1ccccc1CNC(=O)C1CCN(S(C)(=O)=O)CC1 | -1.3%
79 | Cc1nc2c(OCc3cccc(Cl)c3)cccn2c1N(C)CC1CC1 | -6.3%
80 | CC(C)(C)CC(=O)Nc1nc(C(N)Cc2ccc(C(F)(F)F)cc2)cs1 (stereo not given) | -15.5%
81 | CCCCc1c(-c2ccc(Cl)cc2)ncn1CCc1ccccc1OC | 0.1%
82 | Cc1nc2c(OCC(=O)C(C)(C)C)cccn2c1N(C)Cc1cccs1 | 4.6%
83 | O=C(Nc1nnc([C@H]2C[C@H](O)[C@@H](CO)O2)s1)c1cccc(Cl)c1 | 2.2%
84 | COc1ccccc1-n1c(-c2cc(-c3ccco3)[nH]n2)n[nH]c1=S | 40.9% (active)
85 | CCc1ccc(OC2(C)CCN(CCOc3ccc(C)cc3)C2)cc1 (stereo not given) | -9.6%
86 | OC(c1ccc(Cl)cc1)c1ncc(-c2ccc(Cl)cc2)[nH]1 (stereo not given) | -8.9%
87 | CC(C)Oc1ccc(C(=O)Nc2cc(=O)n(C)c(=O)n2C)cc1 | -0.5%
88 | CCN1CCN(C2CCCCC2NS(=O)(=O)c2ccc(Cl)cc2)CC1 (stereo not given) | -2%
89 | Cc1cc2nc(-c3ccc(Cl)cc3)c(Cc3cccc(F)c3)n2c(C)c1Br | -1.2%
90 | COc1cc2cc(CN(CCN3CCCC3)C(=O)Nc3ccccc3Cl)c(=O)[nH]c2cc1OC | 56.9% (active)
